Bioassay records deposited in PubChem by National Center for Advancing Translational Sciences (NCATS).
The list is a sample of the results.
Cycloheximide cs – Cycloheximide Counterscreen for Small Molecule Inhibitors of Shiga Toxin | 12% of 300,000 active | AID 2314, 2010 | cell reporter, cycloheximide protein synthesis inhibition counterscreen | max response, %; in the data active means max response mostly above about 13%, no sharp cut-off; inactive means mostly below about 14%; further: read at 38.3 µM for the half of the compounds with a filed dose; 0% is about no effect
Pf growth 96h – Primary qHTS for delayed death inhibitors of the malarial parasite plastid, 96 hour incubation; P. falciparum luciferase reporter growth, 96 h; Potency, µM (top dose mostly 28.7 µM), for the others: at the top dose activity change, negative = inhibition, usual class: inhibitors; 6.9% of 320,000 active; AID 504834, 2011; further: potency means the concentration at half of the fitted maximal effect; on the % scale 0 is the no-effect control and ±100 the full control effect
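Two-generation exposure (96 h) targets delayed-death phenotype. Reporter parasites carrying integrated firefly luciferase, in red cells at 2% hematocrit and 0.05% parasitemia final, kept at 37 C, 5% CO2; luminescence loss indicates inhibition.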
Shiga toxin inh – A qHTS for Small Molecule Inhibitors of Shiga Toxin; AID 2315, 2010; Vero cells, Shiga toxin protein synthesis inhibition reporter; 9.2% of 290,000 active; inhibition, % at 38.7 µM; in the data active means inhibition mostly above about 28%, no sharp cut-off; inactive means mostly below about 43%; further: 0% is about no effect
Pf growth 48h – Primary qHTS for delayed death inhibitors of the malarial parasite plastid, 48 hour incubation. P. falciparum luciferase growth in erythrocytes, 48 h. Potency, µM (series often up to 28.7 µM), for inactives: top-dose activity change, negative = inhibition, actives largely listed as inhibitors. 5.9% of 310,000 active. AID 504832, 2011; further: potency means the concentration at half of the fitted maximal effect; on the % scale 0 is the no-effect control and ±100 the full control effect
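In quantitative HTS format, infected erythrocytes bearing luciferase-reporter parasites were treated for a single generation at 37 C. Luminescence after adding detection reagent served as the growth measure.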
SARS PLpro yeast-1 – qHTS of Yeast-based Assay for SARS-CoV PLP. S. cerevisiae expressing SARS-CoV PLpro, growth rescue. Potency, µM (highest dose often 32.9 µM), without a hit: at the highest dose activity, positive = growth rescue, usual class: activators. 0.19% of 330,000 active. AID 485353, 2010; calls by dose curve; further: potency means the concentration at half of the fitted maximal effect; 0% is about no effect; nearly all actives have a fitted effect of over 55% in size
AMA1-RON2 inh – qHTS for Inhibitors of AMA1-RON; Towards Development of Antimalarial Drug Lead: Primary Screen. Plasmodium falciparum AMA1 (3D7) - RON2 peptide interaction. AlphaScreen AMA1-biotinylated RON2 peptide binding. Potency, µM (top dose mostly 58.2 µM), for the others: at the top dose activity change, negative = inhibition, actives largely listed as inhibitors. 0.2% of 360,000 active;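 further: potency means the concentration at half of the fitted maximal effect; 0% = vehicle wells and -100% = peptide control; nearly all actives have a fitted effect of over 45% in size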
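AMA1 (3D7) with his tag at 25 nM final met compounds first, then biotinylated RON2 peptide at 25 nM; detection used donor plus acceptor beads, 10 µg/mL apiece, read by AlphaScreen after 30 min at room temperature.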
SARS PLpro yeast-2 – qHTS of Yeast-based Assay for SARS-CoV PLP: Hit Validation. shares compounds with SARS PLpro yeast-1. yeast expressing SARS-CoV PLpro, growth phenotype rescue. calls only. 19% of 1,000 active. AID 652038, 2013; call rule not given here
* = called active by the depositor; i = inactive; ? = inconclusive; / = no result shown; + = active, no number; ! = a repeat was not active; [ ] = another dose, or the depositor's remark. Unless noted, the call rests on the fitted dose curve; in most records, active means well fitted curve in the direction sought with a large enough effect; inconclusive means small, poorly fitted or top-dose-only effect, or another doubt; inactive means no such curve, though single readings can be large; an effect the other way counts as inactive or inconclusive.

SMILES | Cycloheximide cs | Pf growth 96h | Shiga toxin inh | Pf growth 48h | SARS PLpro yeast-1 | AMA1-RON2 inh | SARS PLpro yeast-2
Cc1cccc(-n2c(O)c(/C=N/NC(=O)c3ccccc3Cl)c3ccccc3c2=O)n1 | 8 | -1% | 20 | -7% | 14µM* | -26% | i
COc1ccc(C2(CNC(=O)c3cccs3)CCOCC2)cc1 | 1 | -12%[1.15 µM] | -12 | 5% | -1% | 0% | /
COC(=O)c1cc(S(=O)(=O)NCc2ccc3c(c2)OCO3)cn1C | -4 | ? | -3 | 1% | 1% | -2% | /
CCCCNC(=O)N1CCc2ccccc2C1 | 3 | -16% | 14 | 8% | 3.2µM* | -2% | i
Cc1ncc([N+](=O)[O-])n1S(=O)(=O)c1ccc2c(c1)OCCO2 | / | / | / | / | / | -19% | /
c1cc2c(cc1-c1[nH]ncc1CN1CC3C[C@@H]4CC1C[C@H](C3)C4)OCO2 | 5 | ? | -2 | ? | 2% | -9% | /
CC1CC(C)CN(S(=O)(=O)N2CCC(C(=O)NCCc3ccccc3)CC2)C1 (stereo not drawn) | -4 | -13% | -7 | 15% | 1% | -5% | /
COc1ccc(-n2nc3c(N4CCC(C(=O)NCCc5ccccc5C)CC4)nnc(C)c3c2C)cc1 | -6 | -1% | -7 | -11% | -2% | -2% | /
Cc1ccc2scc(CN3CCCC3)c2c1 | / | / | / | / | / | 0% | /
Cc1ncccc1C(=O)N1CCCC(CNC(=O)C2(c3ccc(Cl)cc3)CC2)C1 (stereo not drawn) | -2 | ? | 17 | -1% | 2% | -6% | /
O=C(Nc1cccnc1)c1cc(-c2cccc(Cl)c2)on1 | -2 | 38% | -14 | 94% | -6% | 9% | /
O=C(NCc1cccnc1)C(=O)NCC(c1ccco1)N1CCN(c2ccc(F)cc2)CC1 (stereo not drawn) | 14 | ? | -1 | ? | ? | -18% | /
Cc1ccnc(NC2OC(=O)c3ccccc32)c1 (stereo not drawn) | 10 | / | 26 | 10% | 3% | -2% | /
N#CN(CC(N)=O)c1nc(N2CCCCC2)nc(N2CCCCC2)n1 | -3 | -8% | -17 | ? | ? | -2% | i
O=C(Nc1ccccc1)N1CCCC(c2nc(-c3cccs3)no2)C1 (stereo not drawn) | 19* | / | 80* | 21% | 16µM* | -5% | i
COc1ccc(C(=O)N/N=C/c2sc3ccccc3c2O)cc1 | 40* | ? | 116* | ? | 2.8µM* | 16% | i
O=C(Nc1ccc(Cl)c(C(=O)N2CCOCC2)c1)c1ccccc1 | 0 | 3% | -8 | ? | -1% | -1% | /
CC1(C)C(=O)N(OCc2ccccc2)C(C)(C)C(=O)N1OCc1ccccc1 | -3 | ? | -7 | / | -10% | 3% | /
Cc1ccc(C(O)(C(=O)NNc2ccc3ccccc3n2)c2ccc(C)cc2)cc1 | 13*! | ? | -3 | ? | ? | 60% | i
C/C(=N\NC(=O)C(C)n1nc(C)c([N+](=O)[O-])c1C)c1ccccc1O (stereo not drawn) | 5 | ? | -20 | 9.3µM* | ? | 86% | i
COc1ccc2nc(SCC(=O)Nc3ccc(S(=O)(=O)Nc4nccc(C)n4)cc3)[nH]c2c1 | -1 | 29% | -6 | 4% | -3% | 0% | /
COc1cccc(C(=O)NN2CC(O)=C(c3nc4ccccc4s3)C2=N)c1 | -2 | 1% | -13 | -46%[5.75 µM] | 1% | 25% | /
Cc1cc(C(=O)NNC(=O)c2ccc(S(=O)(=O)N(C)C)cc2)c(C)o1 | -2 | 16% | -3 | 11% | 2.5µM* | 17%[11.6 µM] | i
CN(C(=O)c1ccc(F)cc1)c1ccc(OCC(=O)Nc2ccccc2C(=O)O)cc1 | / | / | / | / | 6% | -20% | /
CCN(CC)C(=O)CSc1nc(N)c(C#N)c(-c2cccs2)c1C#N | -4 | ? | -8 | ? | 2% | -5% | /
SMILES | Cycloheximide cs | Pf growth 96h | Shiga toxin inh | Pf growth 48h | SARS PLpro yeast-1 | AMA1-RON2 inh | SARS PLpro yeast-2
CC(CNC(=O)CN1C(=O)COc2ccc(S(=O)(=O)N3CCCCC3)cc21)c1ccccc1 (stereo not drawn) | 6 | -26% | -1 | -26% | 0% | 0% | /
O=c1cc(-c2ccc(F)cc2)[nH][nH]1 | 0 | -24% | 4 | -11% | 23% | 25% | /
O=C(NNC(=O)c1cc2ccccc2cc1O)NC1CCCCC1 | 12 | 3% | 23 | 20% | 14% | 124% | /
COc1c(O)ccc(/C=N\NC(=O)c2ccc3c(c2)OCO3)c1[N+](=O)[O-] | 14 | ? | 11 | 109% | -5% | -1% | /
CCOC(=O)COc1c(Cl)cc(C2NC(=S)NC(c3ccccc3)=C2C(C)=O)cc1OCC (stereo not drawn) | 6 | ? | -7 | ? | ? | -3% | i
CC[N+]1(CC)CC2=Cc3c(ccc4ccccc34)CC2C1 (stereo not drawn) | 11 | ? | 16 | / | 4% | -3% | /
O=C(O)/C=C\c1cn(-c2ccccc2)nc1-c1cc2ccccc2o1 | 10 | 2% | 14 | ? | -3% | -12% | /
Cc1cc(C(=O)N/N=C/c2cc(Br)cc([N+](=O)[O-])c2O)c2ccccc2n1 | -1 | -16% | -4 | 5% | 1.8µM* | 35µM* | i
O=C(O)c1ccc(NC2=C(Cl)C(=O)c3ccccc3C2=O)cc1 | -1 | ? | 19 | ? | -2% | -5% | /
CCOc1ccc(OCC(=O)N(CCC2=CCCCC2)c2c(N)n(Cc3ccccc3)c(=O)[nH]c2=O)cc1 | / | ? | / | ? | 4% | / | /
CCCNC(=S)NCc1ccc(Cl)cc1 | -5 | 46% | 10 | 17% | ? | -22% | i
CCCOc1ccc2ccccc2c1/C=C1\SC(=O)NC1=O | -1 | ? | / | -18% | -26% | -12% | /
O=C(COC(=O)c1ccc(F)cc1F)Nc1ccc2c(c1)OCO2 | / | / | / | / | / | 10% | /
O=C(N/N=C/c1cc([N+](=O)[O-])ccc1O)c1cc(-c2ccccc2)nc2ccccc12 | 6 | -73% | -13 | 2.9µM* | / | 26% | +
COC(=O)COc1ccc2c(c1)O/C(=C\c1cccc([N+](=O)[O-])c1)C2=O | -4 | 11% | -3 | 12% | 2% | -1% | /
CN(C)c1cc[n+](CC(=O)Nc2cc(C(F)(F)F)ccc2Cl)cc1 | 0 | 0.83µM* | -6 | 1.7µM* | ? | 24% | i
